# Reference: PubChem BioAssay
# Values joined by “and” are separate entries in the source; they are usually repeats but may differ in a detail not shown here. Equal entries are not always repeated. Inconclusive results are not listed. Active and inactive are the calls of the source. Unless noted, the rule behind the calls is not given here.
# What was measured:
# [1] = test system: Neuropilin-2 / VEGF-C interaction (human); experiment: small molecules blocking Neuropilin-2/VEGF-C interaction – biochemical, microplate binding format, z-score (AID 743281); conditions: microplate NRP2/VEGF-C binding assay; stronger effect = lower value
# [2] = modulation of C. elegans fzo-1 (AID 1259413);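 note: fzo-1 mutant C. elegans worms in liquid wells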; conditions: C. elegans fzo-1 modulator screen, mean read-out; stronger effect = higher value
# [3] = MELAS cybrid and Rieske KO viability enhancers – cell-based, MELAS cybrids, Rieske KO mouse fibroblasts, CellTiter-Glo, primary screen (AID 1508586;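 active = mean z-score across replicates of 1.96 or higher in either the MELAS or the Rieske mutant cell line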;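 note: z relative to plate mean and SD of compound and empty wells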); conditions: low glucose
# [4] = molecular target: NAD(+) hydrolase SARM1 (Homo sapiens) (UniProt Q6SZW1); experiment: blocking NAD cleavage by SARM1 SAM-TIR – cell lysate, NAD-Glo luminescence (AID 1508614;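 active = compound whose remaining NAD level is above about 45 nM, limit read from the data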;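 note: higher remaining NAD means stronger inhibition of SARM1 NADase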); conditions: SAM-TIR HEK293T lysate NADase, at 1 µM, stronger effect = higher value
# Sequence of NAD(+) hydrolase SARM1 (Homo sapiens) (Q6SZW1 whole entry, looked up, the tested form may be a part): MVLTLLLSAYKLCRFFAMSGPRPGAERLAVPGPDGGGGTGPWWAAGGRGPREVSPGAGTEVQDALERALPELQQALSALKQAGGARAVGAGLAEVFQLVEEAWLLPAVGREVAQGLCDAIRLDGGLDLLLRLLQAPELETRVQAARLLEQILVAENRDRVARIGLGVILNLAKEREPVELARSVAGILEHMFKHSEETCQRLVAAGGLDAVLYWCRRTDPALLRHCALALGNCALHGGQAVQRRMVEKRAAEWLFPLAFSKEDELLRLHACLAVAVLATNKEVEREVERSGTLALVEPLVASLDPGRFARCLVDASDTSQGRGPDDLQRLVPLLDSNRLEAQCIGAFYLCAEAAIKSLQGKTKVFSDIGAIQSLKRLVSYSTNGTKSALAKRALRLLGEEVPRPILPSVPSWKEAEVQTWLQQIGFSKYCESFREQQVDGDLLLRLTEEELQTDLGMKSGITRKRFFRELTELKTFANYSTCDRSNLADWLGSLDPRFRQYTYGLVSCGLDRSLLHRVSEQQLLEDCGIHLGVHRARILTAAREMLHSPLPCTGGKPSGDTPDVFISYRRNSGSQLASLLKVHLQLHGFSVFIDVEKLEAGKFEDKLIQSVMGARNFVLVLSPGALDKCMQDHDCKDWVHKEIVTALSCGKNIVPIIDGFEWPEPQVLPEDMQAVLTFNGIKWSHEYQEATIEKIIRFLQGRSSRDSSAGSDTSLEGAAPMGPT
# [5] = molecular target: Mitogen-activated protein kinase 7 (Homo sapiens) (UniProt Q13164); experiment: Gal4-ERK5 driven luciferase induction – cell-based, HTS, primary screen (AID 1508626;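 active = luciferase signal above three times the same-plate solvent-only control wells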;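 note: luciferase driven by Gal4-ERK5 fusion binding five Gal4 sites before minimal TATA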); conditions: HeLa Gal4-ERK5 transactivation, 18 h, at 5 µM, stronger effect = higher value
# Sequence of Mitogen-activated protein kinase 7 (Homo sapiens) (Q13164 whole entry, looked up, the tested form may be a part): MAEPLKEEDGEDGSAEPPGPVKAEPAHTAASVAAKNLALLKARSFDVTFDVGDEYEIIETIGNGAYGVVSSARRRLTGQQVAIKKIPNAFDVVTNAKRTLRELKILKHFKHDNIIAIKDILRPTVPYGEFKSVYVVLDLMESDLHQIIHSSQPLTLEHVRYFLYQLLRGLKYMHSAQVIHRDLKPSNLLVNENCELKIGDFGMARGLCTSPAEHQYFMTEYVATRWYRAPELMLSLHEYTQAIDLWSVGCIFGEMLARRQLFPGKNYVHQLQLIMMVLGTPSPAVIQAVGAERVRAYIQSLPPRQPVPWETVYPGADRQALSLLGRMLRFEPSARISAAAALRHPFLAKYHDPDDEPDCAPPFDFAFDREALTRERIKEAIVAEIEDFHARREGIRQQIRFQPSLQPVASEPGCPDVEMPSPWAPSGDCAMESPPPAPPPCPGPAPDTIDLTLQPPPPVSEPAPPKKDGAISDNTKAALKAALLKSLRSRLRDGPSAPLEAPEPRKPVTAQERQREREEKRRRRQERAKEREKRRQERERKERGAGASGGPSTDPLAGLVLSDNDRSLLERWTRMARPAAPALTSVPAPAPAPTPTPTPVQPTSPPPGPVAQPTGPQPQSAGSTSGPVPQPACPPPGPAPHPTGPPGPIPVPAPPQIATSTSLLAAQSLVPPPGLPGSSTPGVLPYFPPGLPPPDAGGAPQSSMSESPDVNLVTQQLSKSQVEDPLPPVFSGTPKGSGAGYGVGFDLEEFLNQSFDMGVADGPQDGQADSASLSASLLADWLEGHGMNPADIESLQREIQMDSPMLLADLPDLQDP
# [6] = P. berghei load reduction in hepatocytes – cell-based, HepG2, luciferase luminescence, HepG2 viability, primary screen (AID 624349; in the data active = parasite load remaining mostly below about 12%, no sharp cut-off; inactive = mostly above about 10%;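 note: 100% = mean of DMSO negative control wells on the same plate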); conditions: P. berghei liver stage in HepG2, luciferase luminescence, concentration not given here; parasite load remaining: stronger effect = lower value; viability: measured here: HepG2 viability without parasites
# [7] = signal quenchers or enhancers, Cy5 substrate/SSB – biochemical, NIH Clinical Collection, E. coli SSB, artefact control for HCV NS3 helicase inhibitor project (AID 743268); conditions: Cy5-oligo bound E. coli SSB, fluorescence interference
# [8] = test system: Hepatitis C virus NS3 helicase; experiment: blockers of NS3h binding to DNA – biochemical, fluorescence polarization, NIH Clinical Collection, primary screen (AID 743270); conditions: NS3 helicase binding to Cy5-dT15 DNA, stronger effect = higher value, concentration not given here
# [9] = molecular target: Single-stranded DNA-binding protein (Escherichia coli (strain K12)) (UniProt P0AGE0); experiment: SSB-ssDNA binding inhibitors – biochemical, fluorescence polarization, NIH Clinical Collection, counter-screen for HCV NS3 helicase inhibitor project (AID 743271; in the data active = inhibition above about 28%); conditions: E. coli SSB-DNA binding, stronger effect = higher value, concentration not given here
# [10] = compounds distorting NS3 helicase fluorescence signal – biochemical, NIH Clinical Collection, artefact control for HCV NS3 helicase inhibitor project (AID 743272); conditions: fluorescence interference counterscreen, HCV NS3 helicase assay; stronger effect = lower value;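 note: HCV NS3 helicase with a Cy5 labelled single stranded DNA probe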
# [11] = viability loss in pontine glioma line – cell-based, SU-DIPG-XVII, MIPE5.0, CellTiter-Glo, qHTS, dose response (AID 1347060; cut-off not given, nearly all actives have AC50 up to about 26 µM;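 note: cells exposed to compound for 48 hours before viability readout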); conditions: CellTiter-Glo ATP luminescence
# [12] = viability loss in pontine glioma line – cell-based, SU-DIPG-XIII, MIPE4.0, CellTiter-Glo, qHTS, dose response (AID 1347061; cut-off not given, nearly all actives have AC50 up to about 37 µM;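 note: cells exposed to compound for 48 hours before readout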); conditions: CellTiter-Glo ATP luminescence
# [13] = viability loss in pontine glioma line – cell-based, JHH-DIPG-1, MIPE4.0, CellTiter-Glo, qHTS, dose response (AID 1347062; cut-off not given, nearly all actives have AC50 up to about 27 µM); conditions: JHH-DIPG-1 viability, CellTiter-Glo ATP luminescence
# [14] = viability loss in pontine glioma line – cell-based, SU-DIPG-XIII, MIPE5.0, CellTiter-Glo, qHTS, dose response (AID 1347064; cut-off not given, nearly all actives have AC50 up to about 23 µM); conditions: CellTiter-Glo ATP luminescence
# [15] = growth inhibition of DIPG cells – cell-based, MIPE4.0 library, CellTiter-Glo luminescence, qHTS (AID 1347066; cut-off not given, nearly all actives have AC50 up to about 30 µM;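 note: cells exposed to compound for 48 hours before readout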); conditions: SU-DIPG-VI viability, CellTiter-Glo ATP luminescence
# [16] = JHH-DIPG-1 glioma cell viability, MIPE5.0 library, CellTiter-Glo luminescence, qHTS (AID 1347067; cut-off not given, nearly all actives have AC50 up to about 26 µM;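 note: cells exposed to compound for 48 hours before readout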); conditions: JHH-DIPG-1 glioma viability, CellTiter-Glo ATP luminescence
# [17] = growth inhibition of DIPG cells – cell-based, MIPE5.0 library, qHTS (AID 1347068; cut-off not given, nearly all actives have IC50 up to about 30 µM); conditions: SU-DIPG-XXV viability
# [18] = viability loss with induced miR-34 in A549 – imaging, A549 dox-inducible miR-34, nuclei and caspase counts, primary screen (AID 1347080;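 active = compounds whose cell count with miR-34 switched on is under 0.7 times the count with it off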); conditions: A549 miR-34 inducible, Hoechst nuclei count, 48 h
# [19] = chitosan synthesis blockers in C. neoformans – flow cytometry, Cibacron Brilliant Red staining (AID 1347148); conditions: Cryptococcus neoformans chitosan, stronger effect = lower value; at 10 µM unless noted;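 note: compound exposure lasted three days at 37 degrees C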
# [20] = compounds altering HSF1 focus formation in cells – imaging, Selleck Cancer Library (AID 1347162; in the data active = plate-normalised HSF1 focus index below about 0.46); conditions: human cells, HSF1 nuclear foci imaging, at 10 µM; SSMD: measured here: HSF1 foci SSMD mean; cell count: measured here: cell number; plate-normalised HSF1 focus index: stronger effect = lower value
# [21] = galactose survival enhancers in mitochondrial complex I cybrids – cell-based, galactose medium, ATP luminescence, primary screen (AID 1645843;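 active = z-score of at least 1.8 in each of two replicates, scored against plate mean and spread of sample wells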;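 note: positive z means more ATP and so rescue of galactose-driven cybrid death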); conditions: complex I mutant cybrid cells, 72 h, stronger effect = higher value
# [22] = compounds altering circadian rhythm period length – cell-based, LOPAC library, luminescence reporter (AID 2774); conditions: circadian reporter cells, at 7 µM, actives lie on both sides;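 note: values are relative to mean of DMSO wells on each plate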
# [23] = compounds altering viability of human ES cells (AID 493140); conditions: human embryonic stem cell survival screen; stronger effect = higher value;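 note: cells exposed to compounds for four days before counting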
# [24] = test system: Hepatitis C virus NS3 helicase; experiment: blockers of NS3h binding to ssDNA – biochemical, fluorescence polarization, LOPAC1280 library, primary screen (AID 687035; in the data active = inhibition above about 37%); conditions: Purified HCV NS3 helicase, Cy5-dT15 ssDNA binding fluorescence polarization; stronger effect = higher value; concentration not given here
# [25] = compounds altering Cy5-DNA-NS3h complex signal – biochemical, LOPAC1280, artefact control for HCV NS3 helicase inhibitor project (AID 687037); conditions: Cy5-DNA-NS3h complex fluorescence interference counterscreen
# [26] = test system: Aerobactin synthetase IucA (Klebsiella pneumoniae); experiment: inhibition of K. pneumoniae IucA enzyme – biochemical, Tocris library, absorbance (AID 1345561); conditions: purified IucA enzyme assay, absorbance (OD) read-out; stronger effect = lower value;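 tested at 8 µM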;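 note: 100% = enzyme without compound and 0% = no enzyme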
# [27] = blockers of cellular phospholipid synthesis – cell-based, LOPAC library, screen 4, primary screen (AID 1347384); conditions: animal cells, phospholipid biosynthesis inhibition screen; at 10 µM
# [28] = MELAS cybrid survival, CellTiter-Glo 48 h, stronger effect = higher value
# [29] = Rieske KO mouse fibroblast survival, CellTiter-Glo 72 h
# [30] = stronger effect = lower value, cell number ratio, induced over uninduced
# [31] = measured here: relative caspase fold change +Dox/-Dox
# [32] = measured here: total cells with miR-34 induction, stronger effect = lower value
# [33] = measured here: total cells without miR-34 induction
smiles,measurement,setting,value
COCC1=C(C(=O)OC(C)OC(=O)OC(C)C)N2C(=O)[C@@H](NC(=O)/C(=N\OC)c3csc(N)n3)[C@H]2SC1 (stereo not given in full),outcome,[1],inactive
same,mean signal,[2],270 (inactive)
same,z-score,[3]; [28],-0.0637 (inactive)
same,z-score,[3]; [29],-0.177
same,remaining NAD,[4],10 nM (inactive)
same,luciferase signal,[5],40 AU (inactive)
O=C1NC(=O)N(C2CC(O)C(CO)O2)CC1F (stereo not given),mean signal,[2],241 (inactive)
CCCC1O[C@@H]2C[C@H]3[C@@H]4CCC5=CC(=O)C=CC5(C)[C@H]4[C@@H](O)CC3(C)C2(C(=O)CO)O1 (stereo not given in full),mean signal,[2],259 (inactive)
COc1cc([C@@H]2c3cc4c(cc3[C@@H](O[C@@H]3O[C@@H]5CO[C@@H](C)O[C@H]5[C@H](O)[C@H]3O)[C@H]3COC(=O)[C@H]23)OCO4)cc(OC)c1O,parasite load remaining,[6],189% (inactive) and 77.5% (inactive) and 87.8% (inactive)
same,viability,[6],114% and 71.8% and 103%
same,fluorescence ratio,[7],1.02 (inactive)
same,inhibition,[8],0.66% (inactive)
same,inhibition,[9],2.76% (inactive)
same,fluorescence ratio,[10],1.01 (inactive)
same,z-score,[1],-1.12 (inactive)
same,mean signal,[2],267 (inactive)
same,AC50,[11],1660 nM (active)
same,outcome,[12],inactive
same,outcome,[13],inactive
same,outcome,[14],inactive
same,outcome,[15],inactive
same,outcome,[16],inactive
same,outcome,[17],inactive
same,fold change,[18]; [30],0.888 (inactive) and 1.07 (inactive)
same,fold change,[18]; [31],1.6 and 0.504
same,cell count,[18]; [32],2840 and 3400
same,cell count,[18]; [33],3200 and 3170
same,fold fluorescence,[19],5.2 [at 85 µM] (inactive)
same,SSMD,[20],-0.198
same,cell count,[20],6820
same,plate-normalised HSF1 focus index,[20],0.99 (inactive)
same,z-score,[3]; [28],-0.423 (inactive) and -1.1 (inactive)
same,z-score,[3]; [29],-0.861 and 0.337
same,luciferase signal,[5],48 AU (inactive)
same,z-score,[21],-2.08 (inactive)
CCCCC(=O)O[C@H]1CC[C@H]2[C@@H]3CCc4cc(O)ccc4[C@H]3CCC12C (stereo not given in full),mean signal,[2],242 (inactive)
CN1[C@@H](CC(=O)c2ccccc2)CCC[C@H]1C[C@H](O)c1ccccc1,period change,[22],-0.145 h (inactive)
same,survival,[23],11.3 (inactive)
same,parasite load remaining,[6],59.5% (inactive) and 70.7% (inactive) and 71% (inactive)
same,viability,[6],108% and 77.1% and 78.1%
same,inhibition,[24],0% (inactive)
same,fluorescence ratio (interference),[25],1 (inactive)
same,fluorescence ratio,[7],1.03 (inactive)
same,inhibition,[8],0.4% (inactive)
same,inhibition,[9],-0.1% (inactive)
same,fluorescence ratio,[10],1.03 (inactive)
same,z-score,[1],-0.358 (inactive)
same,mean signal,[2],245 (inactive)
same,remaining activity,[26],122% (inactive)
same,fold change,[18]; [30],1.06 (inactive) and 0.859 (inactive) and 0.83 (inactive)
same,fold change,[18]; [31],0.866 and 1.18 and 1.23
same,cell count,[18]; [32],11200 and 9030 and 8370
same,cell count,[18]; [33],10500 and 10100
same,outcome,[27],inactive
same,z-score,[21],-0.54 (inactive) and -0.495 (inactive)
